G9a inh-1 – qHTS Assay for Inhibitors of Histone Lysine Methyltransferase G9a; actives 8.8% (n = 350,000); Potency, µM (titrated, usually from 102 µM), usual class: inhibitors; Histone-lysine N-methyltransferase EHMT2 (Homo sapiens), Q96KQ7; G9a H3K9 monomethylation, AlphaScreen, 2 h; further: nearly all actives have a fitted effect of over 75% in size
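AlphaScreen read-out: biotin-H3K9 peptide (500 nM) methylation by 20 nM enzyme with 20 uM SAM, 2 h at room temperature after 15 min compound preincubation; anti-monomethyl H3K9 antibody plus donor/acceptor beads, 10 min dark.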
HP1b binding inh – HTS for Inhibitors of HP1-beta Chromodomain Interactions with Methylated Histone Tails; Chromobox protein homolog 1 (Homo sapiens), P83916; AlphaScreen HP1-beta / biotin-H3K9me3 peptide binding; Potency, µM (doses to about 114 µM), actives largely listed as inhibitors; actives 0.56% (n = 390,000); further: nearly all actives have a fitted effect of over 70% in size
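AlphaScreen: HP1-beta (50 nM) preformed 30 min with biotin-H3(1-18)K9me3 peptide (50 nM) in PBS pH 7.4, 0.01% Tween-20. Compound added for 30 min at RT, then streptavidin donor/nickel chelate acceptor beads (10 ug/mL) for 30 min.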
Sfp inh – qHTS Assay for Inhibitors of Bacillus subtilis Sfp phosphopantetheinyl transferase (PPTase); 4'-phosphopantetheinyl transferase ffp (Bacillus subtilis), Q9F4F7; Biochemical Sfp PPTase activity, qHTS; Potency, µM, actives largely listed as inhibitors; actives 3.5% (n = 310,000);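 further: the enzyme is Sfp with the accession as filed and its product quenches rhodamine fluorescence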
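Sfp 15 nM + cpd, 15 min RT; start w/ rhodamine-CoA 5 uM, BHQ-2-YbbR 12.5 uM (final); 50 mM Hepes pH 7.6, 10 mM MgCl2, 0.01% NP-40, 0.01% BSA; read 525/598 nm at 0 and 30 min.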
JMJD2A Tudor inh – qHTS Assay for Inhibitors of JMJD2A-Tudor Domain; Lysine-specific demethylase 4A (Homo sapiens), O75164; AlphaScreen JMJD2A-Tudor / H3K4me3 peptide binding; Potency, µM (titrated, usually from 114 µM), most hits filed as inhibitors; actives 4.4% (n = 390,000); AID 504339, 2011; further: nearly all actives have a fitted effect of over 50% in size
BAZ2B block – qHTS Assay for Inhibitors of BAZ2B | Bromodomain adjacent to zinc finger domain protein 2B (Homo sapiens), Q9UIF8 | AlphaScreen BAZ2B-H3K14Ac peptide displacement | Potency, µM (highest dose often 114 µM), hits mostly inhibitors | actives 4.4% (n = 360,000); further: nearly all actives have a fitted effect of over 60% in size
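Compounds, titrated to a top concentration of 110 uM, were incubated 30 min at room temperature with preformed BAZ2B/acetyl-K14 H3 peptide complex (50 nM each). Proximity signal was measured by AlphaScreen after 20 min with beads.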
JMJD2E inh – Confirmation qHTS Assay for Inhibitors of Human Jumonji Domain Containing 2E (JMJD2E). Potency, µM (titrated, usually from 56.8 µM), usual class: inhibitors. Recombinant JMJD2E, FDH-coupled NADH fluorescence (FDH is formaldehyde dehydrogenase). AID 2677, 2010. actives 93% (n = 140). shares compounds with JMJD2A Tudor inh
FDH counter – Counterscreen for JMJD2E Inhibitors: qHTS Assay for Inhibitors of Formaldehyde Dehydrogenase (FDH); shares compounds with JMJD2A Tudor inh; FDH enzyme assay, NADH fluorescence kinetic; Potency, µM (highest dose often 56.7 µM), most hits filed as inhibitors; actives 10% (n = 140)
G9a inh-2 – qHTS Assay for Inhibitors of Histone Lysine Methyltransferase G9a: Hit Confirmation | Potency, µM, usual class: inhibitors | shares compounds with JMJD2A Tudor inh | actives 89% (n = 370) | AID 588344, 2011 | G9a H3K9 monomethylation, AlphaScreen, 2 h; further: nearly all actives have a fitted effect of over 65% in size
RGS4 inh – qHTS for Inhibitors of Regulator of G Protein Signaling(RGS) 4: Hit Validation. shares compounds with JMJD2A Tudor inh. RGS4 GAP activity, Transcreener GDP fluorescence polarization. Potency, µM, actives largely listed as inhibitors. actives 80% (n = 25). AID 602388, 2012
Hits are given with their value; - = inactive; ? = inconclusive; . = no result given; [ ] = remark or other dose. A selection: hits, their analogues and other compounds. The true share with any hit is near 12%. The call rests on the fitted dose curve; in most records, active means well fitted curve in the direction sought with a large enough effect; inconclusive means small, poorly fitted or top-dose-only effect, or another doubt; inactive means no such curve, though single readings can be large; an effect the other way counts as inactive or inconclusive.

SMILES | G9a inh-1 | HP1b binding inh | Sfp inh | JMJD2A Tudor inh | BAZ2B block | G9a inh-2 | others
CCN(CC(=O)Nc1ccc2c(c1)OCCO2)C(=O)CCc1ccccc1Cl | -[12.7 µM] | - | . | - | - | .
COc1ccc(N2CCC(CNC(=O)Nc3ccc(Cl)cc3)C2)cc1 (stereo not given) | 0.708µM | ? | - | ? | - | 0.502
O=C(COC(=O)c1cnc(Cl)c(Cl)c1)NC1CC1 | . | - | . | - | . | .
O=C(O)C1CC=CCC1C(=O)Nc1ccc(S(=O)(=O)N2CCCc3ccccc32)cc1 (stereo not given) | ? | - | - | - | - | .
CCOC(=O)C1CCCN(C(=O)c2cc(-c3ccco3)nc3ccccc23)C1 (stereo not given) | . | 40µM | . | 14µM | . | . | RGS4 inh=27
O=C(Nc1cccc(C(F)(F)F)c1)Nc1cc(Cl)ccc1C(=O)O | . | . | - | . | . | .
COc1ccc(NC(C)c2cc(Cl)ccc2O)cc1 (stereo not given) | ? | 70.8µM | - | -[11.4 µM] | 31.6µM | ?
Cc1ccc(-c2nc3cccc(C)n3c2Nc2ccc(F)cc2)o1 | . | ? | . | 56µM | . | . | RGS4 inh=19
Cc1ccc(NC(=S)Nc2ccc3cn[nH]c3c2)c(C)c1 | ? | - | - | - | - | .
O=C(Cc1ccccc1)Nc1sc2c(c1C(=O)Nc1ccc(Cl)cc1)CCCC2 | 0.32µM | ? | . | ? | ? | 1.8
CC(C)c1ccc(S(=O)(=O)N2CCN(CCC(=O)Nc3ccc(N(C)C)cc3)CC2)cc1 | 1µM | ? | - | 35µM | 22µM | 2
Cc1ccc(CNc2nc3ccc(Cl)cc3n3cnnc23)cc1 | - | - | . | - | - | .
COc1cccc(CNC(=O)c2cc3cccc4c3n2CC(C)S4)c1OC (stereo not given) | - | - | . | - | - | .
Cc1ccc(S(=O)(=O)N2CCN(C(=O)c3ccco3)CC2)cc1 | - | - | - | ? | - | .
COc1ccc(NC(=O)CSc2cc(-c3ccccc3)nc(C)n2)cc1 | - | - | . | - | - | .
CCO/C=C1\C(=O)N(CC)c2ccccc21 | - | - | - | - | - | .
CCn1c2ccccc2c2cc(CN3CCN(Cc4ccc(Br)cc4)CC3)ccc21 | 0.89µM | ? | . | 4.5µM | 25µM | 25
CCOC(=O)C1CCN(Cc2ccc(O)c3ncccc23)CC1 | 3.98µM | - | - | 10µM | 3.98µM | . | JMJD2E inh=12.6µM;FDH counter=?
CC1=C(C#N)C(c2ccc(O)cc2)C(C#N)=C(C)N1 | - | - | - | - | - | .
COc1ccc(NC(=O)c2ccc(-c3ccc(C(C)=O)cc3)o2)cn1 | 1.6µM | - | . | - | - | ?
COc1ccc(F)cc1C(=O)C1CCCN(C(=O)Cc2c(C)noc2C)C1 (stereo not given) | . | - | - | - | - | .
O=C(Nc1ccc(N2CCCCCC2)cc1)c1ccccc1Cl | 2.51µM | 35.5µM | - | 31.6µM | 28.2µM | 7.08
COc1cc(OC)c(C(=O)CCCN2CCCC2)c(OC)c1 | ? | - | - | - | - | 9.6
O=C(O)COc1ccc(OCCNC[C@@H](O)COc2ccccc2)cc1 | . | . | - | . | . | .
COc1ccc(N2CCC(CNC(=O)Nc3cccc(OC)c3)C2)cc1 (stereo not given) | ? | 15.8µM | - | 39.8µM | 31.6µM | 1.59
SMILES | G9a inh-1 | HP1b binding inh | Sfp inh | JMJD2A Tudor inh | BAZ2B block | G9a inh-2 | others
CCS(=O)(=O)N1CCN(Cc2ccccc2OC)CC1 | 2.5µM | ? | 28µM | 3.2µM | 22µM | ?
COc1ccc(OC)c(NC(=O)c2c(NCc3ccc(C)o3)sc3c2CCCCC3)c1 | 1.6µM | ? | . | 35µM | - | 5.1
CCN(c1ccc(NC(=O)COC(=O)c2ccc(S(=O)(=O)N3CCCC3)cc2)cc1)C(C)C | ? | - | - | - | - | 2.2
CCCNS(=O)(=O)c1ccc(CCC(=O)N2CCOCC2)cc1 | - | - | - | - | - | .
CCOC(=O)CSc1nc2ccc(NC(=O)c3cccc(F)c3)cc2s1 | - | - | . | - | - | .
CCCNC(=O)c1c[nH]c2ccc(S(=O)(=O)N(C)c3ccc(OCC)cc3)cc2c1=O | - | - | - | - | - | .
COc1ccc([N+](=O)[O-])cc1NC(=O)CSc1nc(C)cc(C)n1 | 2.51µM | - | 22.4µM | ? | - | 6.31
Cc1cn2c(=O)cc(COc3cccc(NC(=O)c4ccc(C(C)(C)C)cc4)c3)nc2s1 | 0.794µM | - | . | - | - | ?
CCN1CCOC(=O)C1CC(=O)Nc1cc(Cl)ccc1C (stereo not given) | 0.71µM | - | . | - | - | 6.3
O=C(Nc1nc(-c2ccccn2)cs1)c1cccc(-n2cnnn2)c1 | - | - | ? | 79µM | 50µM | . | RGS4 inh=?
Cc1ccc(NC2CCCN(C(=O)c3cn4cc(Cl)ccc4n3)C2)cc1C (stereo not given) | ? | - | - | - | ? | 32
CCOC(=O)/C(C#N)=C1/C=CN(C)C=N1 | ? | - | - | - | - | .

Bioassay records: PubChem, National Center for Advancing Translational Sciences (NCATS)
